Bioassay records (PubChem BioAssay)
The list is not random: actives were taken first. Their share in the collection is about 7.1%.
ATXN2 expr inh: Primary qHTS for Inhibitors of ATXN expression; 0.72% of 360,000 active; Potency, µM (highest dose often 57 µM), for the others: top-dose activity change, negative = inhibition, actives largely listed as inhibitors; HEK-293 ATXN2-luciferase reporter, luminescence, 24 h; also: potency is read from the fitted curve at half-maximal effect; % is scaled to controls: 0 for no effect and ±100 for the full control effect; nearly all actives have a fitted effect of over 55% in size
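qHTS (up to 57 uM final) was run with 24 h compound exposure of reporter cells at 37 °C. Each well was multiplexed: SteadyGlo luminescence measured ATXN2-luciferase expression after a fluorogenic Gly-Phe-AFC viability readout (25 uM final).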
ATXN viability: Viability Counterscreen for Primary qHTS for Inhibitors of ATXN expression; S2 cells (HEK-293 line with an ATXN2-luciferase reporter) viability, CellTiter-Fluor protease fluorescence, 24 h; Potency, µM (titrated, usually from 56.7 µM), usual class: cytotoxic; 0.49% of 400,000 active; also: potency is read from the fitted curve at half-maximal effect; nearly all actives have a fitted effect of over 40% in size
IL1B secr inh: qHTS for Inhibitors of Inflammasome Signaling: IL-1-beta AlphaLISA Primary Screen | THP-1 LPS/ATP IL-1B secretion, AlphaLISA, 16 h; active compounds read low | activity change, % at 57.5 µM | 4.7% of 360,000 active | AID 743279, 2014; in the data active = activity change below about -50%; inconclusive = mostly about -30% to -49%; also: % is scaled to controls: 0 for no effect and ±100 for the full control effect
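Secreted IL-1B measured by AlphaLISA bead assay after 16 h compound exposure of THP-1 cells; compounds (final up to 57.5 uM) added 1 h before LPS (250 ng/mL) and ATP (1.25 mM) stimulation; lower signal means less secretion.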
SW480 rereplic: A quantitative high throughput screen for small molecules that induce DNA re-replication in SW480 colon adenocarcinoma cells | SW480 DNA re-replication, Hoechst DNA content imaging, 48 h | 1.8% of 340,000 active | Potency, µM (highest dose often 46.1 µM), without a hit: at the top dose re-replication activation, hits mostly activators | AID 624297, 2012; also: potency is read from the fitted curve at half-maximal effect; % of control where 0% means no effect; nearly all actives have a fitted effect of over 55% in size
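Image-based DNA-content assay: after two days of treatment, nuclei were labelled with the DNA dye Hoechst and imaged, and hits were compounds raising the count of nuclei showing high fluorescence intensity.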
MCF10A rereplic: A quantitative high throughput screen for small molecules that induce DNA re-replication in MCF 10a normal breast cells | MCF 10A DNA re-replication, Hoechst nuclear intensity, 48 h | Potency, µM (highest dose often 46.1 µM), without a hit: at the highest dose activity, positive = re-replication, usual class: activators | 2.9% of 350,000 active; also: potency is read from the fitted curve at half-maximal effect; % of control where 0% means no effect; nearly all actives have a fitted effect of over 50% in size
PINK1 modulator: A Quantitative High throughput Screen to Identify Chemical Modulators of PINK1 Expression; PINK1 immunofluorescence, high-content cytometry, 24 h; Potency, µM (top dose mostly 76.6 µM), inactives show top-dose activation (PINK1 increase), actives largely listed as activators; 0.2% of 410,000 active; active = well fitted activation curve with a large enough effect; inconclusive = small, poorly fitted or top-dose-only effect; cell line not stated here; also: potency is read from the fitted curve at half-maximal effect; % of control where 0% means no effect; nearly all actives have a fitted effect of over 65% in size
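Cells are seeded, rested 12 hours, then given compound at five concentrations or DMSO for 24 hours. After fixation, blocking and antibody staining, PINK1 amount and mitochondrial localization are scored; CCCP serves as control.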
Active calls of the source: *; i = inactive; ? = inconclusive; . = no result given; [ ] = dose if it differs, or a comment. Unless noted, calls follow the shape of the dose curve; as a rule, active = well fitted curve in the direction sought with a large enough effect; inconclusive = small, poorly fitted or top-dose-only effect, or another doubt; inactive = no such curve, though single readings can be large; an effect the other way counts as inactive or inconclusive.

SMILES	ATXN2 expr inh	ATXN viability	IL1B secr inh	SW480 rereplic	MCF10A rereplic	PINK1 modulator
Cc1cc(C)n(CC(=O)Nc2ccc(F)c(F)c2)c(=O)c1C#N	.	.	.	.	.	0%
C[C@H](NC(=O)c1[nH]cnc1C(=O)Nc1cccc(Cl)c1)c1ccccc1	-12%	?	4	-3%	-6%	7%
NC(=NCCc1ccccc1)NS(=O)(=O)c1cccs1	3%	i	11	0%	3%	0%
C/C(=C(/OCCOc1ccc(Cl)cc1)c1ccc(Cl)cc1Cl)n1ccnc1	-27%	i	.	.	.	.
Cc1[nH]c2ccccc2c1SCCNC(=O)c1ccc(Br)o1	-11%	i	-82*	-4%	-10%	.
CCCCC1C(=O)CC[C@H]2[C@@H]1CC(=O)[C@@H]2C/C=C\CCCC(=O)O (some centres not stated)	?	i	?	1.8µM*	64%	1%
Oc1cc2c(cc1C(c1ccc(Cl)c(Cl)c1)N1CCCC1)OCO2 (configuration not stated)	-33%	?	-99*	?	?	3%
CC(C)(C)c1ccc(C(=O)N2CCC(=O)N(C(COCc3ccccc3)Cc3ccccc3)CC2)cc1 (configuration not stated)	?	.	-29	?	21µM*	5%
CCc1ccc(C(=O)c2cn(CC(=O)Nc3ccc4c(c3)OCO4)c3ccc(OC)cc3c2=O)cc1	0%	?	.	.	.	9%
Cc1ccc(C(=O)O/N=C(\N)c2ccccn2)cc1	13µM*	i	-23	-2%	1%	10%
O=C(c1cc(-n2cnnc2)ccc1Cl)N1CCN(c2nc(-c3ccccc3)cs2)CC1	?	i	-90*	23%	-3%	2%
COc1ccc(CNCCS(=O)(=O)NCc2ccc(OC)cc2)cc1	7%	i	35	2%	-2%	0%
NC(COCc1ccccc1)c1csc(NC(=O)Nc2cccc(Cl)c2)n1 (configuration not stated)	?	.	-56*	.	.	-1%
CN(C)C(=O)CSc1ccc(S(=O)(=O)N2CCCC2)cn1	3%	i	-7	-3%	0%	-1%
Cc1ccc(Cn2ccc(NC(=O)c3cc(-c4ccc(Cl)c(Cl)c4)on3)n2)cc1	-2%	i	.	.	.	0%
Cc1ccccc1-c1nc(CS(=O)(=O)CC(=O)Nc2c(C)cccc2C)c(C)o1	?	i	.	.	.	7%
O=C(Nc1ccccc1Cl)C(Cl)C(=O)c1ccccc1 (configuration not stated)	-25%[11.3 µM]	i	-68*	6%	2%	-1%
Cc1ccc(NC(=O)CN(C)S(=O)(=O)c2ccc3c(c2)n(C)c(=O)c(=O)n3C)cc1C	0%	i	.	.	.	0%
Cc1ccc(C)c(C(O)c2ncc(-c3cccc(C(F)(F)F)c3)[nH]2)c1 (configuration not stated)	4%	?	-54*	.	.	?
COc1cc(Cl)c(C)cc1Nc1nc2ccccc2c2nnc(C)n12	.	.	.	.	.	0%
Cc1ccc(NC(=O)C2CCN(S(=O)(=O)c3cccc4nsnc34)CC2)cc1	-16%	i	.	.	.	2%
Cc1ccc(N=C2NC(=O)/C(=C/c3cccs3)S2)cc1C	24%	i	-6	-1%	16µM*	0%
CCS(=O)(=O)Nc1ccc(C(=O)OC)cc1	4%	i	-2	-4%	7%	-1%
CC(C)n1nc(C(=O)Nc2nc3ccccc3[nH]2)c2ccccc2c1=O	-26%	i	-53*	-1%	?	-1%
Cc1cc(=O)oc2cc(Oc3ncccc3[N+](=O)[O-])ccc12	-15%	i	3	-2%	-5%	0%
SMILES	ATXN2 expr inh	ATXN viability	IL1B secr inh	SW480 rereplic	MCF10A rereplic	PINK1 modulator
COc1cccc(Oc2nc(-c3ccncc3)nc3ccccc23)c1	-22%	i	?	-6%[9.22 µM]	18µM*	7%
S=c1[nH]nc(-c2ccco2)n1/N=C/C(Cl)=C/c1ccccc1	39%	?	?	?	7.3µM*	6%
Cc1cc(C)c2c(=O)cc(C(=O)Nc3ccc(C)c(Cl)c3)oc2c1	7%	i	.	.	.	5%
CCOC(=O)CSc1nnc(NC(=O)c2ccc3c(c2)OCO3)s1	-19%	i	-5	0%	2%	2%
O=C1c2cccc3cccc(c23)C(=O)N1c1cccnc1	-16%	?	13	3%	18µM*	-2%[38.3 µM]
COc1ccc(N=CC=C2OC(C)(C)C(C)(C)O2)cc1OC	.	i	5	-25%	9%	1%
C=C1C(=O)O[C@@H]2[C@H]1[C@@H](OC(=O)/C(C)=C/C)C/C(C)=C\C(=O)/C=C(\C)[C@@H]2O	6.3µM*	10µM*	-102*	?	19%	?
COc1ccc(C(=O)Nc2nnc(SCC(=O)NCc3ccco3)s2)c(OC)c1	?	i	-30	-8%	-17%	12%
O=C(c1cc(-c2ccco2)on1)N1CCN(C(c2ccccc2)c2ccccc2)CC1	-31%	i	-9	4µM*	?	15%[38.3 µM]
COCCCNc1nc2c(-c3cccc(C)c3)nnn2c2ccccc12	-6%	.	2	8%	13µM*	6%
Cc1cc(N(C)NC(=S)Nc2ccccc2)nc(C)n1	0%	i	10	1.8µM*	2%	2%
CSc1ccc(/C=C/c2ccnc3ccccc23)cc1	.	.	.	.	.	0%
CCOc1ccc(N=c2scc(-c3ccc(OC)cc3)n2CCO)cc1	-13%	i	?	2%	?	1%
O=C(CN1CCN(Cc2ccccc2)CC1)N1CCCc2c1c(=O)oc1ccc(O)cc21	-27%	?	36	26%	21µM*	9%[38.3 µM]
CCOc1ccccc1CNC(=O)c1cnc2sc(N(CC)CC)nn2c1=O	.	.	.	.	.	1%
CCc1ccc(-n2c(=O)c3c4c(sc3n(CC(=O)N3CCCCC3CC)c2=O)CCC4)cc1 (configuration not stated)	4%	i	.	.	.	3%
